Experimental data taken from PubChem BioAssay (NCATS).
Inconclusive results are not listed. Calls of active or inactive are those of the source. Calls come from the whole dose curve; as a rule, active = well fitted curve in the direction sought with a large enough effect; inconclusive = small, poorly fitted or top-dose-only effect, or another doubt; inactive = no such curve, though single readings can be large; an effect the other way counts as inactive or inconclusive.

Assays:
[1] = Cellular Toxicity (caspase-3) Mesangial (AID 660); conditions: mesangial cells, normalized: DMSO 0%, 100 µM tamoxifen 100%; at 91.7 µM (top of the series);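 note: cells exposed to compound for 16 h before the caspase read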
Method in brief: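 Human renal glomerular mesangial cells (1000/well) were treated with compounds for 16 h at 37 °C in complete medium, then caspase 3/7 activity was read by Caspase-Glo luminescence. Data were normalized to DMSO and 100 uM tamoxifen; AC50 from Hill fits.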

[2] = Cellular Toxicity (caspase-3) SK-N-SH (AID 661);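 note: 0% = DMSO basal and 100% = 10 µM staurosporine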
Method in brief: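 SK-N-SH human neuroblastoma cells (1500/well) were treated with compounds for 16 hr at 37 °C in complete medium; caspase 3/7 activity was read by Caspase-Glo luminescence. AC50 came from Hill fits of data normalized to DMSO and 10 uM staurosporine.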

[3] = Cellular Toxicity (caspase-3) H-4-II-E (AID 663); conditions: H-4-II-E rat hepatoma, scaled: DMSO 0%, 100 µM tamoxifen 100%; at 92.2 µM (top of the series);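 note: cells exposed to compound for 16 hr before readout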
Method in brief: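 Luminescence from caspase-cleaved aminoluciferin substrate, read 20 min after reagent addition, reports caspase 3/7 activation in rat H-4-II-E cells after 16 hr compound exposure. Normalized to DMSO (basal) and 100 uM tamoxifen (100%); AC50 from Hill fits.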

[4] = Cellular Toxicity (caspase-3) Hek293 (AID 664); conditions: HEK293 caspase-3 activation, DMSO = 0%, 100 µM tamoxifen = 100%; at 92.2 µM (top of the series);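 note: cells exposed to compound for 16 h at 37 °C before readout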
Method in brief: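 HEK293 cells were exposed to compounds in complete medium for 16 hr at 37 °C, then caspase-3/7 activity was read by Caspase-Glo 3/7 luminescence after 20 min at room temperature. Data normalized to DMSO and 100 uM tamoxifen; AC50 from Hill fits.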

[5] = Cellular Toxicity (caspase-3) N2a (AID 665);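 note: compound exposure lasted 16 h at 37 °C before readout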
Method in brief: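 Mouse N2a neuroblastoma cells (1500/well) were treated with compounds for 16 h at 37 °C, then caspase-3/7 activity was read by Caspase-Glo luminescence after 1 h at room temperature. Data were normalized to DMSO and 10 uM staurosporine; AC50 from Hill fits.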

[6] = Cellular Toxicity (caspase-3) NIH 3T3 (AID 666);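 note: 0% = DMSO basal and 100% = 100 µM tamoxifen stimulation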
Method in brief: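 Mouse NIH 3T3 fibroblasts (1000 cells/well) were treated with compound for 16 hr at 37°C in complete medium; caspase-3/7 activity was read by Caspase-Glo luminescence. Normalized to DMSO and 100 uM tamoxifen; AC50 from Hill fits.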

[7] = Cellular Toxicity (caspase-3) Renal Proximal Tubule (AID 667); conditions: Potency: caspase-3 activation;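 note: cells exposed to compound for 16 hours at 37 °C before detection; 0% = DMSO basal and 100% = 10 µM staurosporine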
Method in brief: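 Caspase-Glo 3/7 read-out, rat primary kidney proximal tubule cells. Compound exposure 16 h, 37 °C; detection after 1 h at RT. Activity scaled to DMSO and 10 uM staurosporine.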

[8] = target: Cytochrome P450 3A4 (Homo sapiens) (UniProt P08684); test: qHTS Assay for Inhibitors and Substrates of Cytochrome P450 3A4 (AID 884); note: nearly all actives have a fitted effect of over 50% in size; note: potency is the fitted concentration of half-maximal effect
Cytochrome P450 3A4 (Homo sapiens), sequence (P08684 whole entry, looked up): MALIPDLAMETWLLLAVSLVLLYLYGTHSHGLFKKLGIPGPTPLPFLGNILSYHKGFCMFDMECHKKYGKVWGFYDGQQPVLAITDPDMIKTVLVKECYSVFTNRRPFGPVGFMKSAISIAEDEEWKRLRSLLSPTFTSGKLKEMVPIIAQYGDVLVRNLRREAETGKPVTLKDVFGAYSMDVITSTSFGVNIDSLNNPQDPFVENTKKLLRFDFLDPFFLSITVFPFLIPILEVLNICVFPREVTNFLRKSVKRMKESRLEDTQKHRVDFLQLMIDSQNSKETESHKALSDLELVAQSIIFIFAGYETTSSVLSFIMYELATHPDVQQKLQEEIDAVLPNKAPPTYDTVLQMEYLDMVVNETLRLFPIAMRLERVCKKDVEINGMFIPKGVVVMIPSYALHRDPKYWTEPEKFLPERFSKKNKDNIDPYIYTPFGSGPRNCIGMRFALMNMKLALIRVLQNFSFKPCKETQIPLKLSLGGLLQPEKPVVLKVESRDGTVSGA
Method in brief: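 20 nM human CYP3A4 with 25 uM Luciferin-PPXE (at KM) in 200 mM KPO4, preincubated 10 min with compound; NADPH regeneration started a 60 min RT reaction. Luciferin detected by luminescence, normalized to 57 uM ketoconazole as full inhibition.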

[9] = Cell Viability - LYMP2-001 (AID 921);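 note: 0% = DMSO only and full inhibition = tetraoctylammonium bromide control wells; nearly all actives have a fitted effect of over 70% in size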
Method in brief: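 A lymphoblastoid cell line of human origin was treated with library compounds across a concentration series for 24 hours, and viable cell number was estimated from ATP-driven luciferase light output. Hill modeling gave AC50.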

[10] = MultiTox-Fluor Cytotoxicity Assay - LYMP1-001 - Dead Cells (AID 946);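 note: 0% = DMSO and 100% = tetraoctylammonium bromide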
Method in brief: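 LYMP1-001 lymphoblastoid cells (2500/well) treated 16 h at 37 C. Dead-cell protease cleavage of bis-AAF-R110 read at Ex/Em 485/520. Normalized to DMSO and 15 uM tetraoctylammonium bromide; AC50 from Hill fits.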

[11] = MultiTox-Fluor Cytotoxicity Assay - LYMP1-001 - Live Cells (AID 947);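 note: 0% = DMSO only and full inhibition = tetraoctylammonium bromide control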
[12] = Cell Viability - LYMP1-002 - Assay at 16 hr (AID 948);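 note: 0% = DMSO alone and full effect = 92 µM tetraoctylammonium bromide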
Method in brief: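 In this qHTS, lymphoblastoid LYMP1-002 cells (human) receive compounds for 16 hr at 37 C. Viability is taken from CellTiter-Glo ATP luminescence, and AC50 derives from standard Hill fits.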

[13] = MultiTox-Fluor Cytotoxicity Assay - LYMP1-002 - Live Cells (AID 955); note: % is set by controls: 0 for no effect and ±100 for the full control effect
Method in brief: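 Human lymphoblastoid LYMP1-002 cells, 2500/well in complete medium, rested 5 hr at 37 C, then exposed to compounds for 16 hr at 37 C. Live-cell protease cleavage of GF-AFC read by fluorescence (Ex/Em 405/510) after 60 min at room temperature; AC50 from Hill fits.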

[14] = MultiTox-Fluor Cytotoxicity Assay - LYMP1-002 - Dead Cells (AID 960);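 note: 0% = DMSO and 100% = tetraoctylammonium bromide; nearly all actives have a fitted effect of over 60% in size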
Method in brief: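 Human lymphoblastoid cells (LYMP1-002), 2500/well in complete medium, were exposed to compounds for 16 hr at 37 C. Dead-cell protease activity was read as bis-AAF-R110 fluorescence (Ex/Em 485/520), normalized to DMSO and 15 uM tetraoctylammonium bromide; AC50 from Hill fits.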

[15] = MultiTox-Fluor Cytotoxicity Assay - LYMP1-003 - Dead Cells (AID 961);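 note: 0% = DMSO and 100% = tetraoctylammonium bromide; nearly all actives have a fitted effect of over 70% in size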
Method in brief: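 LYMP1-003 human lymphoblastoid cells (2500/well) exposed to compound 16 h at 37 C in complete medium; dead-cell protease read with bis-AAF-R110 fluorescence (Ex/Em 485/520) after 60 min at room temperature. Normalized to DMSO and 15 uM tetraoctylammonium bromide; AC50 from Hill fit.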

[16] = MultiTox-Fluor Cytotoxicity Assay - LYMP1-003 - Live Cells (AID 962);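 note: 0% = DMSO only and full loss = 92 µM tetraoctylammonium bromide; cytotoxic hits lower the live-cell protease signal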
Method in brief: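 LYMP1-003 human lymphoblastoid cells (2500/well) in complete medium were preincubated 5 hr at 37 C, then exposed to compounds for 16 hr at 37 C. Live-cell protease cleavage of GF-AFC read by fluorescence (Ex/Em 405/510); AC50 from Hill fits.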

[17] = Cell Viability - LYMP1-003 - Assay at 24 hr (AID 963);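 note: plate controls were DMSO only for no effect and tetraoctylammonium bromide positive control for full effect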
Method in brief: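 Human lymphoblastoid LYMP1-003 cells (2500/well) were rested 5 hr at 37 C, then exposed to compounds in complete medium for 24 hr at 37 C. Cellular ATP was quantified by CellTiter-Glo luminescence, and AC50 values came from Hill fits of concentration-response data.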

[18] = Cell Viability - LYMP1-003 - Assay at 40 hr (AID 964); note: % is set by controls: 0 for no effect and ±100 for the full control effect; nearly all actives have a fitted effect of over 60% in size
Method in brief: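 Human lymphoblastoid LYMP1-003 cells, 2500/well in complete medium, rested 5 hr at 37 C, then exposed to compounds for 40 hr at 37 C. Viability read as intracellular ATP by CellTiter-Glo luminescence; AC50 from Hill fits of concentration-response data.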

[19] = Cell Viability - LYMP2-003 (AID 965);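 note: cells exposed to compounds for 24 h before reading; 0% = DMSO only and full effect = 92 µM tetraoctylammonium bromide; nearly all actives have a fitted effect of over 50% in size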
Method in brief: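 qHTS, human lymphoblastoid line, 2500 cells/well, complete medium. 24 h drug, 37 C. ATP-based luminescent readout; Hill-fit AC50.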

[20] = target: Cytochrome P450 3A4 (Homo sapiens) (UniProt P08684); test: qHTS Assay for Activators of Cytochrome P450 3A4 (AID 885); note: nearly all actives have a fitted effect of over 65% in size
Method in brief: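 Human CYP3A4 (20 nM) with Luciferin-PPXE at 25 uM (its KM) in 200 mM KPO4; 10 min compound preincubation, then NADPH regeneration and 60 min reaction at RT. Luciferin read by luminescence; normalized to 57 uM ketoconazole full inhibition.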

CCCCC(C=O)CC (configuration not stated)
inactive: caspase-3 activation [1] 0.71% | outcome [2] | caspase-3 activation [3] 3.13% | caspase-3 activation [4] 1.03% | outcome [5] | outcome [6] | Potency [7] | Potency [8] | Potency [9] | outcome [10] | outcome [11] | outcome [12] | outcome [13] | outcome [14] | Potency [15] | Potency [16] | Potency [17] | Potency [18] | Potency [19]

FC(F)(F)c1cccc(Cl)c1
inactive: caspase-3 activation [1] -0.53% | outcome [2] | caspase-3 activation [3] 0.296% | caspase-3 activation [4] 0.768% | outcome [5] | outcome [6] | Potency [7] | Potency [8] | Potency [9] | outcome [10] | outcome [11] | outcome [12] | outcome [13] | outcome [14] | Potency [15] | Potency [16] | Potency [17] | Potency [18] | Potency [19]

CCCOCC(C)O (configuration not stated)
inactive: caspase-3 activation [1] 0.289% | outcome [2] | caspase-3 activation [3] -0.784% | caspase-3 activation [4] -1.05% | outcome [5] | outcome [6] | Potency [7] | Potency [8] | Potency [9] | outcome [10] | outcome [11] | outcome [12] | outcome [13] | outcome [14] | Potency [15] | Potency [16] | Potency [17] | Potency [18] | Potency [19]

O=[N+]([O-])c1cccc(C(F)(F)F)c1
inactive: caspase-3 activation [1] -1.76% | outcome [2] | caspase-3 activation [3] -0.931% | caspase-3 activation [4] 0.383% | outcome [5] | outcome [6] | Potency [7] | Potency [8] | Potency [9] | outcome [10] | outcome [11] | outcome [12] | outcome [13] | outcome [14] | Potency [15] | Potency [16] | Potency [17] | Potency [18]

Nc1nc(-c2ccccc2)cs1
active: Potency [8] 20 µM
inactive: caspase-3 activation [1] 0.48% | outcome [2] | caspase-3 activation [3] 0.301% | caspase-3 activation [4] 0.507% | outcome [5] | outcome [6] | Potency [7] | outcome [20] | Potency [9] | outcome [10] | outcome [11] | outcome [12] | outcome [13] | Potency [15] | Potency [16] | Potency [17] | Potency [18] | Potency [19]

Cc1cccc(C(=O)O)c1[N+](=O)[O-]
inactive: caspase-3 activation [1] 0.577% | outcome [2] | caspase-3 activation [3] 0.904% | caspase-3 activation [4] 3.47% | outcome [5] | outcome [6] | Potency [7] | Potency [8] | Potency [9] | outcome [10] | outcome [11] | outcome [12] | outcome [13] | outcome [14] | Potency [15] | Potency [16] | Potency [17] | Potency [18] | Potency [19]

CCC(C)(C)OC
inactive: caspase-3 activation [1] -0.415% | outcome [2] | caspase-3 activation [3] 0.321% | caspase-3 activation [4] -1.93% | outcome [5] | outcome [6] | Potency [7] | Potency [8] | Potency [9] | outcome [10] | outcome [11] | outcome [12] | outcome [13] | outcome [14] | Potency [15] | Potency [16] | Potency [17] | Potency [18] | Potency [19]
